Source: PubChem
Sampled rows, rich in hits. Any-hit rate of the full collection: about 3.6%.
TRHR PAM = allosterically enhances the human TRH receptor. P34981. TRHR cells, fluo-8 calcium fluorescence, EC20 TRH enhancement. enhancement, % at 2 µM. actives 0.66% (n = 360,000); in the data active = enhancement above about 30%; also: 0% is about no effect
Target sequence (P34981 whole entry, looked up): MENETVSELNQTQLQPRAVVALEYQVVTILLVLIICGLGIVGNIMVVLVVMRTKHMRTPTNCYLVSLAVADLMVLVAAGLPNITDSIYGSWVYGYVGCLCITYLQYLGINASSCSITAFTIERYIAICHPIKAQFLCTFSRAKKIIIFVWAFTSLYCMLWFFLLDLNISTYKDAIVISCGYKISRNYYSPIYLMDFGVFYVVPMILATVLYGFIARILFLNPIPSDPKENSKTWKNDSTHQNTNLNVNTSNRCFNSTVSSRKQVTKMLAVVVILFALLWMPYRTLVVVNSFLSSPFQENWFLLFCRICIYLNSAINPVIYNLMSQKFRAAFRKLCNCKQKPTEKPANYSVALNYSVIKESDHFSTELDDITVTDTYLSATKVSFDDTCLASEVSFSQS
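Enhancer read-out: after compound pinning and an initial kinetic agonist-mode read, an EC20 of TRH (10 nM final) was injected and fluo-8 calcium signal (Ex 480/Em 530) followed at 1 s/cycle for 100 cycles in TRHR-expressing cells.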
LDHA block = inhibitors of human lactate dehydrogenase A; activity change, % (values are at about 110 or 230 µM); purified LDHA, NADH/diaphorase-resazurin fluorescence; stronger effect = lower value; actives 0.15% (n = 480,000); P00338; in the data active = activity change below about -30%;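 also: plate controls were DMSO wells for no effect and wells without enzyme for full effect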
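Human LDH5 at 2 nM final in Tris HCl pH 7.4 with 0.06 mM NADH and 0.2 mM pyruvate, reacted 5 minutes at room temperature. Remaining NADH coupled via diaphorase/resazurin; resorufin fluorescence read at 0 and 20 minutes, normalized to enzyme-free and DMSO wells.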
D1 antagonist = blocks dopamine activation of the human D1 receptor; P21728; HEK293 TREx D1 cells, calcium flux, dopamine EC80; stronger effect = lower value; activity change, negative = inhibition, % at 10 µM; actives 3.2% (n = 360,000); AID 504652; in the data active = activity change below about -30%; also: % is scaled to controls: 0 for no effect and ±100 for the full control effect
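Tetracycline-induced HEK293 Trex D1 cells, force-coupled to calcium, dye-loaded; compounds added and read 180 s, then EC80 dopamine added and calcium flux tracked kinetically another 180 s.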
TRHR agonist = activates the human TRH receptor | P34981 | TRHR cells, calcium flux fluo-8, FDSS agonist mode | activation, % at 2 µM | actives 0.18% (n = 360,000) | AID 493084; also: 0% is about no effect
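TRHR-expressing cells, plated overnight in medium with 10% serum, were loaded with fluo-8 calcium dye at room temperature. After a 10 s baseline, library compound was pin-added and calcium release was recorded kinetically (ex 480/em 530) as agonist response.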
D1 ag = activates the human D1 dopamine receptor; actives 1% (n = 360,000); HEK293 T-REx D1 cells, calcium flux, agonist mode; activation, % at 2 µM; P21728; also: 0% is about no effect
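Inducible HEK293 T-REx D1 cells, force-coupled to calcium signalling, were plated at 4000 cells/well with tetracycline and held overnight at 30 C. After no-wash calcium dye loading, compound-evoked calcium rise over 180 s flagged agonists.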
D1 potentiator = potentiators of human D1 dopamine receptor; HEK293 TREx D1 cells, calcium flux, dopamine EC20 potentiation; potentiation, % at 10 µM; actives 0.036% (n = 360,000); in the data active = potentiation above about 30%; also: 0% is about no effect
Numbers without * were called inactive. Rule as the data show it, unless noted: active = activation above about 30%; inactive = the rest.

For Cc1ccc(S(=O)(=O)C(CC(=O)c2ccc(Cl)cc2)C(=O)c2ccc(Cl)cc2)cc1 (stereo unspecified) the results were LDHA block 9.8.
Screening COc1cccc(CNC(=O)C(=O)Nc2ccc3nc4n(c(=O)c3c2)CCCCC4)c1 returned TRHR PAM 7.3, LDHA block 0.1, D1 antagonist -39.9*, TRHR agonist -0.9, D1 ag -1.0 and D1 potentiator -1.4.
COc1cccc(CNCc2cc(OC)cc(OC)c2)c1 was read as TRHR PAM 4.3, LDHA block -15.7, D1 antagonist -12.3, TRHR agonist 0.4, D1 ag 10.4 and D1 potentiator -7.8.
Screening O=[N+]([O-])c1cccnc1N1CCC(c2cc(-c3ccc(Cl)cc3)n[nH]2)CC1 returned TRHR PAM -8.1, LDHA block -1.4, D1 antagonist -33.1*, TRHR agonist 0.1, D1 ag 2.7 and D1 potentiator 0.3.
Screening O=C(Cc1noc2ccccc12)Nc1ccccn1 returned TRHR PAM -1.0, LDHA block -6.9, D1 antagonist 7.8, TRHR agonist -0.2, D1 ag -0.4 and D1 potentiator -5.1.
`O=C(N/C(=C/c1cccnc1)C(=O)N1CCCCCC1)c1cccc(Br)c1` gave TRHR PAM -4.4, LDHA block -1.5, D1 antagonist -39.0*, TRHR agonist -0.7, D1 ag 0.2 and D1 potentiator -11.9.
For Cc1sc2ncnc(Sc3ccccc3C(=O)O)c2c1C the results were TRHR PAM 34.9*, LDHA block -5.3, D1 antagonist -7.0, TRHR agonist -0.1, D1 ag 5.0 and D1 potentiator 0.7.
For O=C(Nc1cccc(C(=O)O)c1)/C(=C\c1ccc2c(c1)OCO2)NC(=O)c1ccco1 the results were TRHR PAM 33.4*, LDHA block -1.8, D1 antagonist -7.0, TRHR agonist 0.7, D1 ag 0.5 and D1 potentiator -2.6.
Screening O=C(Nc1ccc(Br)cc1)N1CCSc2ccccc21 returned LDHA block 0.8.
Screening O=C(N/N=C/c1ccccc1F)c1cccc2ccccc12 returned TRHR PAM -3.8, LDHA block -4.6, D1 antagonist 1.0, TRHR agonist -0.7, D1 ag 0.0 and D1 potentiator -6.0.
`Cc1ccc(C(=O)N[C@@H](C)CN2C3=NC[C@H](C(C)C)N3C[C@H]2Cc2ccc(O)cc2)cc1Br` gave TRHR PAM -5.1, LDHA block 0.2, D1 antagonist -57.0*, TRHR agonist 0.0, D1 ag -1.5 and D1 potentiator -5.8.
Screening COC(=O)c1ccccc1NC(=O)CN1CCC(C(=O)c2ccc3c(c2)OCCO3)CC1 returned TRHR PAM 10.2, LDHA block -4.9, D1 antagonist -31.5*, TRHR agonist -0.1, D1 ag 7.5 and D1 potentiator 2.4.
For N[n+]1cccc2ccccc21 the results were LDHA block 11.1.
Screening Cc1nc(N2CCc3ccccc3C2)[nH]c(=O)c1Cc1ccccc1 returned TRHR PAM 0.6, LDHA block -4.8, D1 antagonist -44.4*, TRHR agonist -1.6, D1 ag 2.7 and D1 potentiator -5.5.
`CNC(=O)c1ccc(CN(Cc2ccco2)C(=O)c2cc3ccc(C)cc3[nH]2)cc1` gave LDHA block 1.1.
`O=C(CSc1ncnc2sccc12)Nc1ccccc1` gave TRHR PAM -6.4, LDHA block -2.3, D1 antagonist -61.1*, TRHR agonist -1.0, D1 ag 6.6 and D1 potentiator -8.8.
For COc1ccc(C)cc1S(=O)(=O)Nc1cccc(-c2cn3cccnc3n2)c1 the results were TRHR PAM 30.9*, LDHA block 1.0, D1 antagonist -4.1, TRHR agonist 0.2, D1 ag 0.8 and D1 potentiator -2.6.
For COc1ccccc1NCC(O)Cn1c2ccccc2c2ccccc21 (stereo unspecified) the results were TRHR PAM -6.8, LDHA block 0.6, D1 antagonist -0.6, TRHR agonist 0.2, D1 ag -0.6 and D1 potentiator 1.6.
